In PubChem BioAssay (NCI):
Compounds without any hit were thinned out: in the full panel of roughly 83,000, 20% have a hit.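 In brief: 96-well plates, 48 h treatment, single concentration, percent growth endpoint.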 Active and inactive are the calls of the source. How the source made its calls: active means growth percent below 10; inactive means the rest.

What was measured:
Test in all cases: NCI-60 one-dose screen, 48 h (100 = growth as untreated, 0 = no growth, -100 = all killed)
Details in all cases: 10 µM unless noted
NCI-H23 lung = tested on: NCI-H23 lung
NCI-H322M lung = tested on: NCI-H322M lung
HOP-62 NSCLC = tested on: HOP-62 NSCLC
NCI-H460 lung = tested on: NCI-H460 lung
HOP-92 NSCLC = tested on: HOP-92 NSCLC
NCI-H522 lung = tested on: NCI-H522 lung
A549/ATCC NSCLC = tested on: A549/ATCC NSCLC
786-0 renal = tested on: 786-0 renal
COLO 205 colon = tested on: COLO 205 colon
DU-145 prostate = tested on: DU-145 prostate
K-562 leukemia = tested on: K-562 leukemia
MALME-3M melanoma = tested on: MALME-3M melanoma
MDA-MB-231 breast = tested on: MDA-MB-231 breast
RXF 393 renal = tested on: RXF 393 renal
SF-268 CNS = tested on: SF-268 CNS
SF-295 CNS = tested on: SF-295 CNS
SF-539 CNS = tested on: SF-539 CNS
UACC-257 melanoma = tested on: UACC-257 melanoma
M14 melanoma = tested on: M14 melanoma
HCT-15 colon = tested on: HCT-15 colon

Measured: growth

COc1cc(/C=C2\CN(S(=O)(=O)c3ccccc3)C/C(=C\c3cc(CN4CCCC4)c(O)c(OC)c3)C2=O)cc(CN2CCCC2)c1O
active: NCI-H23 lung -57.8% | HOP-62 NSCLC -4.65% | NCI-H460 lung -30.7% | HOP-92 NSCLC -11.3% | NCI-H522 lung -26.3% | 786-0 renal 4.02% | COLO 205 colon -30.4% | DU-145 prostate -16.7% | K-562 leukemia 8.41% | MALME-3M melanoma -51.6% | MDA-MB-231 breast -32.7% | RXF 393 renal -65.4% | SF-295 CNS -34.2% | SF-539 CNS -46.6% | M14 melanoma -19.2%
inactive: NCI-H322M lung 21.4% | A549/ATCC NSCLC 19.9% | SF-268 CNS 12.9% | UACC-257 melanoma 40.1% | HCT-15 colon 50.3%

CCN1C(=O)N(CC)C2Nn3c(s/c(=C4\C(=O)N(C(C)C)c5ccccc54)c3=O)=NC21 (stereo not given)
inactive: NCI-H23 lung 36.6% | NCI-H322M lung 61.3% | HOP-62 NSCLC 51.8% | NCI-H460 lung 21.3% | HOP-92 NSCLC 13.9% | NCI-H522 lung 27.2% | A549/ATCC NSCLC 30.4% | 786-0 renal 49.1% | DU-145 prostate 38% | K-562 leukemia 13.8% | MALME-3M melanoma 71.4% | MDA-MB-231 breast 24% | RXF 393 renal 44.5% | SF-268 CNS 51.8% | SF-295 CNS 19% | SF-539 CNS 11.5% | UACC-257 melanoma 28.9% | M14 melanoma 21.9% | HCT-15 colon 22.3%
active: COLO 205 colon 7.65%

COc1cc(/C=C2\Oc3cc(OCCCN4CCCC4)ccc3C2=O)cc(OC)c1
inactive: NCI-H23 lung 69.9% | NCI-H322M lung 77.1% | HOP-62 NSCLC 91.5% | HOP-92 NSCLC 67.6% | NCI-H522 lung 76.7% | A549/ATCC NSCLC 33.2% | 786-0 renal 73.6% | COLO 205 colon 71% | DU-145 prostate 33.6% | MALME-3M melanoma 93% | MDA-MB-231 breast 53.7% | RXF 393 renal 60.4% | SF-268 CNS 72.5% | SF-295 CNS 85.7% | UACC-257 melanoma 81.4%
active: NCI-H460 lung -71.1% | K-562 leukemia -63.3% | SF-539 CNS -90.3% | M14 melanoma -60.1% | HCT-15 colon 5.66%

COc1cc(C=C2C(=O)N(C)C(=O)N(C)C2=O)cc(CN2CCCCC2)c1O
inactive: NCI-H23 lung 96.6% | NCI-H322M lung 102% | HOP-62 NSCLC 93.1% | NCI-H460 lung 108% | HOP-92 NSCLC 101% | NCI-H522 lung 94.3% | A549/ATCC NSCLC 100% | 786-0 renal 95.5% | COLO 205 colon 111% | DU-145 prostate 104% | K-562 leukemia 96.4% | MALME-3M melanoma 93.3% | MDA-MB-231 breast 98.1% | RXF 393 renal 116% | SF-268 CNS 94.1% | SF-295 CNS 104% | SF-539 CNS 100% | UACC-257 melanoma 104% | M14 melanoma 102% | HCT-15 colon 104%

COc1cc(C(C)n2cc(-c3ccccc3)nn2)ccc1OC1CCCC1 (stereo not given)
inactive: NCI-H23 lung 45.4% | NCI-H322M lung 78% | HOP-62 NSCLC 52.7% | NCI-H460 lung 74.1% | HOP-92 NSCLC 54.7% | NCI-H522 lung 51.2% | A549/ATCC NSCLC 61.3% | 786-0 renal 72.7% | COLO 205 colon 91.8% | DU-145 prostate 85.6% | K-562 leukemia 34% | MALME-3M melanoma 63.7% | MDA-MB-231 breast 76% | RXF 393 renal 83.1% | SF-268 CNS 72% | SF-295 CNS 47.1% | SF-539 CNS 69.3% | UACC-257 melanoma 55.4% | M14 melanoma 82.8% | HCT-15 colon 62.2%

COc1cc2nc(-c3cccc4cccnc34)nc(NC3CCN(Cc4ccccc4)CC3)c2cc1OC
active: NCI-H23 lung -72.2% | NCI-H322M lung -71.3% | HOP-62 NSCLC -73.9% | NCI-H460 lung -73.6% | HOP-92 NSCLC -73.2% | NCI-H522 lung -52.1% | A549/ATCC NSCLC -72.7% | 786-0 renal -71.4% | COLO 205 colon -75.5% | DU-145 prostate -93.6% | K-562 leukemia -49.4% | MALME-3M melanoma -76.6% | MDA-MB-231 breast -89.5% | RXF 393 renal -79.8% | SF-268 CNS -68.8% | SF-295 CNS -87.2% | SF-539 CNS -86.6% | UACC-257 melanoma -62.4% | M14 melanoma -80% | HCT-15 colon -80.9%

C#CCn1cc(C=C2C(=O)N(C)C(=O)N(C)C2=O)c2cc(Cl)ccc21
inactive: NCI-H23 lung 110% | NCI-H322M lung 102% | HOP-62 NSCLC 107% | NCI-H460 lung 106% | HOP-92 NSCLC 107% | NCI-H522 lung 88.7% | A549/ATCC NSCLC 120% | 786-0 renal 111% | COLO 205 colon 122% | DU-145 prostate 112% | K-562 leukemia 106% | MALME-3M melanoma 97.9% | MDA-MB-231 breast 105% | RXF 393 renal 103% | SF-268 CNS 96.8% | SF-295 CNS 96.4% | SF-539 CNS 94.5% | UACC-257 melanoma 112% | M14 melanoma 108% | HCT-15 colon 111%

C=C[C@@H]1CCC/C=C/[C@@H]2C[C@H](O)C[C@H]2[C@H](O)/C=C/C(=O)O1
inactive: NCI-H322M lung 38.3% | HOP-62 NSCLC 19.2% | NCI-H460 lung 13.5% | HOP-92 NSCLC 25.5% | A549/ATCC NSCLC 22.6% | DU-145 prostate 21.1% | K-562 leukemia 11.4% | SF-295 CNS 14.6% | SF-539 CNS 30.3% | UACC-257 melanoma 33.5% | M14 melanoma 21% | HCT-15 colon 11.6%
active: NCI-H23 lung 5.64% | NCI-H522 lung -24.5% | 786-0 renal -12.9% | COLO 205 colon -78.4% | MALME-3M melanoma -12.5% | MDA-MB-231 breast -47.9% | RXF 393 renal -5.1% | SF-268 CNS 8.16%
